The nature of experiment [1]: Quantitative High-Throughput drug screen in 47 multiple myeloma cell lines against the NCATS MIPE library collection: H1112_PLB cell viability assay (AID 1918967; also: nearly all actives have a fitted effect of over 30% in size; also: potency is read from the fitted curve at half-maximal effect). An outline of the steps: (§1)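 Viability readout: CellTiter-Glo luminescence following 5 min room-temperature incubation with reagent. Prior exposure: 48 h, 37C, humidified 5% CO2, 500 cells per well.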
The nature of experiment [2]: Quantitative High-Throughput drug screen in 47 multiple myeloma cell lines against the NCATS MIPE library collection: Karpas25_ECACC cell viability assay (AID 1918968; also: nearly all actives have a fitted effect of over 35% in size; also: potency is read from the fitted curve at half-maximal effect). The gist of the method:
as §1

The nature of experiment [3]: Quantitative High-Throughput drug screen in 47 multiple myeloma cell lines against the NCATS MIPE library collection: KMS27_JCRB cell viability assay (AID 1918970). Also: nearly all actives have a fitted effect of over 30% in size. Also: potency is read from the fitted curve at half-maximal effect. An outline of the steps: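 Viability inhibition screen, 48 h compound exposure, luminescent ATP read-out.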
Experiment [4] can be described thus: Quantitative High-Throughput drug screen in 47 multiple myeloma cell lines against the NCATS MIPE library collection: KMS12BM_JCRB cell viability assay (AID 1918971). Also: nearly all actives have a fitted effect of over 35% in size. Also: potency is read from the fitted curve at half-maximal effect. The gist of the method:
(§2)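 Approved and investigational drugs from MIPE 4.0 were added by pin tool to 500 cells per well. After 48 hours at 37C, ATP-based CellTiter-Glo luminescence indicated remaining viability.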

Experiment [5] in a line: Quantitative High-Throughput drug screen in 47 multiple myeloma cell lines against the NCATS MIPE library collection: KMS20_JCRB cell viability assay (AID 1918973). Also: nearly all actives have a fitted effect of over 45% in size. Also: potency is read from the fitted curve at half-maximal effect. The gist of the method: as §1
The nature of experiment [6]: Quantitative High-Throughput drug screen in 47 multiple myeloma cell lines against the NCATS MIPE library collection: KMS26_JCRB cell viability assay (AID 1918975). Also: nearly all actives have a fitted effect of over 45% in size. Also: potency is read from the fitted curve at half-maximal effect. An outline of the steps:
as §2

Experiment [7] in a line: Quantitative High-Throughput drug screen in 47 multiple myeloma cell lines against the NCATS MIPE library collection: NCIH929_DSMZ cell viability assay (AID 1918978). Also: nearly all actives have a fitted effect of over 35% in size. Also: potency is read from the fitted curve at half-maximal effect. The gist of the method:
(§3)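 500 cells/well; MIPE 4.0 drugs pin-transferred; 48 h, 37C, 5% CO2. CellTiter-Glo, 5 min RT, luminescence. Controls: DMSO 100%, media 0%.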

Experiment [8] in a line: Quantitative High-Throughput drug screen in 47 multiple myeloma cell lines against the NCATS MIPE library collection: OCIMY1_PLB cell viability assay (AID 1918979). Also: nearly all actives have a fitted effect of over 35% in size. Also: potency is read from the fitted curve at half-maximal effect. An outline of the steps:
as §3

Experiment [9] in a line: Quantitative High-Throughput drug screen in 47 multiple myeloma cell lines against the NCATS MIPE library collection: MM1R_ATCC cell viability assay (AID 1918981). Also: nearly all actives have a fitted effect of over 35% in size. Also: potency is read from the fitted curve at half-maximal effect. The gist of the method:
as §3

A short description of experiment [10]: Quantitative High-Throughput drug screen in 47 multiple myeloma cell lines against the NCATS MIPE library collection: LP1_DSMZ cell viability assay (AID 1918982). Also: nearly all actives have a fitted effect of over 35% in size. Also: potency is read from the fitted curve at half-maximal effect. An outline of the steps: as §3
Experiment [11] can be described thus: Quantitative High-Throughput drug screen in 47 multiple myeloma cell lines against the NCATS MIPE library collection: KMS28PE_JCRB cell viability assay (AID 1918983). Also: nearly all actives have a fitted effect of over 35% in size. Also: potency is read from the fitted curve at half-maximal effect. The gist of the method: as §3
Experiment [12] can be described thus: Quantitative High-Throughput drug screen in 47 multiple myeloma cell lines against the NCATS MIPE library collection: L363_DSMZ cell viability assay (AID 1918984). Also: nearly all actives have a fitted effect of over 40% in size. Also: potency is read from the fitted curve at half-maximal effect. The gist of the method:
as §3

Experiment [13] is described as follows: Quantitative High-Throughput drug screen in 47 multiple myeloma cell lines against the NCATS MIPE library collection: KMS34_JCRB cell viability assay (AID 1918985). Also: nearly all actives have a fitted effect of over 40% in size. Also: potency is read from the fitted curve at half-maximal effect. An outline of the steps: as §3
A short description of experiment [14]: Quantitative High-Throughput drug screen in 47 multiple myeloma cell lines against the NCATS MIPE library collection: OCIMY7_PLB cell viability assay (AID 1918987). Also: nearly all actives have a fitted effect of over 65% in size. Also: potency is read from the fitted curve at half-maximal effect. An outline of the steps:
as §3

A short description of experiment [15]: Quantitative High-Throughput drug screen in 47 multiple myeloma cell lines against the NCATS MIPE library collection: MM1S_ATCC cell viability assay (AID 1918980). Also: nearly all actives have a fitted effect of over 45% in size. Also: potency is read from the fitted curve at half-maximal effect. An outline of the steps: as §3
A short description of experiment [16]: Quantitative High-Throughput drug screen in 47 multiple myeloma cell lines against the NCATS MIPE library collection: MMM1_PLB cell viability assay (AID 1918976). An outline of the steps: as §3
The nature of experiment [17]: Quantitative High-Throughput drug screen in 47 multiple myeloma cell lines against the NCATS MIPE library collection: MOLP8_DSMZ cell viability assay (AID 1918977). Also: nearly all actives have a fitted effect of over 45% in size. Also: potency is read from the fitted curve at half-maximal effect. The gist of the method: as §3
The nature of experiment [18]: Quantitative High-Throughput drug screen in 47 multiple myeloma cell lines against the NCATS MIPE library collection: KMS12PE_JCRB cell viability assay (AID 1918972). Also: nearly all actives have a fitted effect of over 30% in size. The gist of the method: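 CellTiter-Glo luminescence (ATP) after 48 h compound exposure, 37C/5% CO2; 500 cells/well; MIPE 4.0 approved/investigational drugs pinned in; DMSO = 100%, media only = 0% viability.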

A short description of experiment [19]: Quantitative High-Throughput drug screen in 47 multiple myeloma cell lines against the NCATS MIPE library collection: KMS21BM_JCRB cell viability assay (AID 1918974). Also: potency is read from the fitted curve at half-maximal effect. As to conditions: ATP luminescence, 48 h; viability: at 45.8 µM (top of the series). An outline of the steps: as §1

Each structure is given as a SMILES string. Results filed as inconclusive are left out. Calls of active or inactive are those of the source. Calls follow the shape of the dose curve; as a rule, active = well fitted curve in the direction sought with a large enough effect; inconclusive = small, poorly fitted or top-dose-only effect, or another doubt; inactive = no such curve, though single readings can be large; an effect the other way counts as inactive or inconclusive.

Turning to `CC[C@@H]1[C@@H](C)O[C@@](O)([C@@H](C)[C@H](O)[C@H](C)[C@H]2OC(=O)C=CC=C[C@@H](C)[C@@H]([C@@H](C)[C@@H](O)[C@H](C)[C@@]3(O)C[C@H](O[C@H]4C[C@H](O)[C@H](O)[C@H](C)O4)[C@H](CC)[C@@H](C)O3)OC(=O)C=CC=C[C@@H]2C)C[C@H]1O[C@H]1C[C@H](O)[C@H](O)[C@H](C)O1`, the Potency in experiment [1] was 1050 nM (active); in experiment [2], 743 nM (active); in experiment [3], 264 nM (active); in experiment [4] it was 935 nM (active); in experiment [5], 833 nM (active); in [6] it was 526 nM (active). For the same compound, the Potency in experiment [7] is 935 nM (active); in experiment [8], 833 nM (active); in experiment [9], 526 nM (active); in [10], 590 nM (active); in experiment [11], 372 nM (active); in [12] it was 372 nM (active). Also, the Potency in [13] was 935 nM (active); in experiment [14] it was 662 nM (active).

For `CSCC[C@@H](NC(=O)[C@@H](Cc1ccccc1)NC(=O)CNC(=O)CNC(=O)[C@@H](N)Cc1ccc(O)cc1)C(=O)O`, the Potency result in [1], in [2], in [3], in experiment [5], in experiment [6] and in experiment [7] was “inactive” each time. The Potency entry in experiment [8], in experiment [10], in experiment [11], in experiment [12] and in [13] was “inactive” throughout.

In the case of `N=c1c2c(-c3ccccc3)c(-c3ccccc3)n(Cc3ccccc3)c2ncn1C1CCC(O)CC1` (stereo not drawn), the Potency was 6620 nM (active) in [1]; 4180 nM (active) in [2]; 3720 nM (active) in [3]; 6620 nM (active) in experiment [4]; 2640 nM (active) in experiment [5]; 26400 nM (active) in [6]. Moreover, the Potency in experiment [7] is 1320 nM (active); in experiment [15], 5260 nM (active); in experiment [10], 23500 nM (active); in experiment [11], 11800 nM (active); in experiment [12] it was 5260 nM (active); in experiment [13], 13200 nM (active). Further, in experiment [14], the Potency was 132 nM (active).

For `CCN(CC)C(=O)c1ccc(C2=CC3(CCNCC3)Oc3cccc(O)c32)cc1`, the Potency result in experiment [1], in [2], in [5], in experiment [6], in experiment [7] and in experiment [8] was “inactive” in each case. Besides, the Potency result in experiment [10], in experiment [11] and in experiment [14] was “inactive” each time. Further, the Potency in experiment [16] is 10500 nM (active).

For the compound `C=CCON=C(C[C@H]1O[C@@H]2O[C@]3(C)CC[C@@H]4[C@H](C)CC[C@@H]([C@H]1C)[C@@]24OO3)[C@H]1O[C@@H]2O[C@]3(C)CC[C@H]4[C@H](C)CC[C@@H]([C@@H]1C)[C@@]24OO3`, the Potency in [1] was 469 nM (active); in [2], 209 nM (active); in experiment [4], 148 nM (active); in experiment [5], 372 nM (active); in experiment [6] it was 264 nM (active); in experiment [17] it was 235 nM (active). The Potency in experiment [7] was 148 nM (active); in experiment [15], 526 nM (active); in [11], 264 nM (active); in experiment [13], 264 nM (active); in experiment [14] it was 105 nM (active).

With `CC(=CCCC1=CCC(C2=CC(=O)OC2O)OC1O)CCC1=C(C)CCCC1(C)C` (stereo not drawn), the Potency result in experiment [1], in [2], in experiment [3], in experiment [6], in experiment [17] and in experiment [8] was “inactive” each time. The Potency result in experiment [9] and in experiment [10] was “inactive” each time. Moreover, the Potency is 20900 nM (active) in [15] and 2350 nM (active) in experiment [12].

With `COC1=CC(C)=C[C@@H](C)[C@@H](O)[C@@H](C)CC(C)=CC=C[C@H](OC)[C@H]([C@@H](C)[C@@H](O)[C@H](C)[C@@]2(O)C[C@@H](O)[C@H](C)[C@@H](C(C)C)O2)OC1=O`, the Potency was 1660 nM (active) in experiment [1]; 8.3 nM (active) in experiment [2]; 1 nM (active) in experiment [5]; 3.3 nM (active) in [6]; 2.1 nM (active) in experiment [10]; 14800 nM (active) in experiment [11]. For the same compound, in experiment [13], the Potency was 3 nM (active).

`C[C@H]([C@H](O)CCC(C)(C)O)[C@H]1CC[C@@]2(O)C3=CC(=O)[C@@H]4C[C@@H](O)[C@@H](O)C[C@]4(C)[C@@H]3CC[C@]12C`: the Potency entry in experiment [1], in experiment [2], in experiment [3], in experiment [6], in [7] and in experiment [8] was “inactive” in each case. For the same compound, the Potency entry in experiment [15], in experiment [10], in experiment [12] and in experiment [14] was “inactive” throughout. For the same compound, the Potency in experiment [16] is 14800 nM (active).

For the compound `Oc1ccc2c3c1O[C@H]1c4[nH]c5c(c4C[C@@]4(O)[C@@H](C2)N(CC2CC2)CC[C@]314)C[C@@]1(O)[C@H]2Cc3ccc(O)c4c3[C@@]1(CCN2CC1CC1)[C@H]5O4`, the Potency result in experiment [1], in [2], in experiment [3], in experiment [6], in [17] and in experiment [7] was “inactive” in each case. Besides, the Potency entry in experiment [9], in experiment [10], in [11], in experiment [12] and in experiment [13] was “inactive” each time.

Consider `O=S(=O)(F)Cc1ccccc1`, for which the Potency entry in experiment [1], in [4], in experiment [18], in [7], in experiment [8] and in [10] was “inactive” each time. The Potency entry in [11] and in experiment [13] was “inactive” in each case. In addition, the values for the Potency in [2] and in experiment [15] were 2640 nM (active) and 41.8 nM (active), respectively.

On to `CC(=O)N(C)c1cccc(-c2ccnc3c(C(=O)c4cccs4)cnn23)c1`, for which the Potency entry in experiment [1], in experiment [2], in experiment [4], in [19], in experiment [6] and in experiment [8] was “inactive” throughout. Besides, the Potency result in experiment [10], in experiment [11] and in [12] was “inactive” in each case. Moreover, the Potency in experiment [3] is 20900 nM (active).

Regarding `CC1=NN=C(c2ccc(N)cc2)c2cc3c(cc2C1)OCO3`, the Potency result in experiment [1], in experiment [2], in [4], in experiment [6], in experiment [7] and in experiment [9] was “inactive” in each case. For the same compound, in experiment [10], the Potency result was “inactive”. The Potency in experiment [19] was 14800 nM (active).

For the compound `COc1ccc(CC2NCCc3cc(OC)c(OC)cc32)cc1OC` (stereo not drawn), the Potency result in experiment [1], in experiment [3], in experiment [4], in experiment [18], in [6] and in experiment [10] was “inactive” each time. For the same compound, the Potency result in experiment [11] was “inactive”.
